From PubChem BioAssay
Values joined by “and” are separate entries in the source; they are usually repeats but may differ in a detail not shown here. Equal entries are not always repeated. Active and inactive are the calls of the source.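 How the source made its calls, unless noted: active means inhibition at or above 50% relative to wild type and mutant plate controls; inactive means inhibition below 50%.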

How the values were obtained:
[1] = inhibitors of TNFa-induced NFkB p65 translocation, primary screen, imaging, HUVEC, MLSMR starter and 10KST1 sets (AID 438;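 active means inhibition above 20% together with a positive visual image hit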;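 further: compound added about 3h40 before a 20 min TNFalpha stimulation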;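 on inhibition: signal is the nuclear over cytoplasmic p65 intensity ratio per well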); conditions: HUVEC TNFa-induced p65 nuclear translocation; cell count: measured here: nuclei count (cytotoxicity indicator), at 2.08 µM unless noted; inhibition: at 2 µM, stronger effect = higher value unless noted
[2] = inhibitors of mutant huntingtin aggregation, primary screen, imaging, exon1htt(103Q)mCFP cells, high-content imaging (AID 483;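 active means visual image review flags a hit and inhibition of aggregation exceeds 20%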;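 further: compound exposure lasted 3 days before fixation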;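 on nuclei count: percent of the per-plate median nuclei count of sample wells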); conditions: exon1htt(103Q)mCFP cell line, aggregate imaging, at 2 µM; inhibition of aggregation: stronger effect = higher value; nuclei count: measured here: cell count, toxicity
[3] = inhibitors of E-selectin induction by TNFa, primary screen, imaging, HUVEC, immunofluorescence, MLSMR starter and 10KST1 sets (AID 487;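 active means visually confirmed hit in the image check and inhibition above 20%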;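 on inhibition: signal is fraction of cell area covered by stained E-selectin grains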;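 on nuclei count: 100% = median nuclei count of all wells on the same plate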); conditions: HUVEC TNFalpha-induced E-selectin immunofluorescence imaging, at 2 µM; inhibition: stronger effect = higher value; nuclei count: measured here: cell number, toxicity
[4] = DUSP6 inhibitors restoring Erk phosphorylation by chemical complementation, primary imaging in DUSP6-transfected HeLa (AID 609;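 active means compounds giving at least 50% inhibition in the cell-based MKP-3 phosphatase rescue imaging test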;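 on inhibition: phospho-Erk level distribution per well compared with pooled transfected vehicle control wells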); conditions: HeLa MKP-3 transfected, phospho-Erk imaging KS statistic, at 10 µM
[5] = target: Dual specificity protein phosphatase 6 (Homo sapiens) (UniProt Q16828); assay: as above; conditions: HeLa MKP-3 transfected, phospho-Erk imaging KS statistic, at 10 µM, stronger effect = higher value
Dual specificity protein phosphatase 6 (Homo sapiens), sequence (Q16828 whole entry, looked up): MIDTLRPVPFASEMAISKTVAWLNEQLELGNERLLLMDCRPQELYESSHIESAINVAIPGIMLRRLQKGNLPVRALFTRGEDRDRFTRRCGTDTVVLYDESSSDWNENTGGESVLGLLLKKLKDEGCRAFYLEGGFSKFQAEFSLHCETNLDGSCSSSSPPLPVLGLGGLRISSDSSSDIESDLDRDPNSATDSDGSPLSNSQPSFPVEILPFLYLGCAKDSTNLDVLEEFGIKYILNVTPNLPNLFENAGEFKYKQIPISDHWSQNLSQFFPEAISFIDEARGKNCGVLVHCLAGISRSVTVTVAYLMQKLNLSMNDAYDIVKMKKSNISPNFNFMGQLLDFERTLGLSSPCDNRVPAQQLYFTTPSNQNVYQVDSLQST

[6] = target: Voltage-gated potassium channel subunit beta-2 (Rattus norvegicus) (UniProt P62483); assay: KvBeta enzyme negative modulators, primary screen, biochemical, NADPH fluorescence (AID 622;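 active means fluorescence slope higher than the sample average by over 3 SD, cut at about -0.22 in these data, passing the limit was not always enough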;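 further: slope of raw intensity against log time taken from 70 to 1610 s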); conditions: recombinant KvBeta, 4-cyanobenzaldehyde reduction, at 10 µM, stronger effect = higher value
Voltage-gated potassium channel subunit beta-2 (Rattus norvegicus), sequence (P62483 whole entry, looked up): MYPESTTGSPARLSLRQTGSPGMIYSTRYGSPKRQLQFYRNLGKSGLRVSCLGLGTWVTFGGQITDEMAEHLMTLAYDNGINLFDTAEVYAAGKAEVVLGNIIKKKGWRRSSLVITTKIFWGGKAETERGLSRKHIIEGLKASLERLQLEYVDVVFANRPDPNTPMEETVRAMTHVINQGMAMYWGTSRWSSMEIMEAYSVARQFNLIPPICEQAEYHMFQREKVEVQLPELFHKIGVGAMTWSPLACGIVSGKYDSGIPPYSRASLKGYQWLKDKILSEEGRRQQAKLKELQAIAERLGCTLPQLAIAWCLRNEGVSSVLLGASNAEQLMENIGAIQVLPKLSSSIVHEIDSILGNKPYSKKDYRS

[7] = target: Voltage-gated potassium channel subunit beta-2 (Rattus norvegicus) (UniProt P62483); assay: KvBeta positive modulators, primary screen, biochemical, NADPH fluorescence (AID 623;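 active means NADPH fluorescence slope more negative than the mean of all samples by about 3 SD, 99.7% confidence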;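 further: fluorescence intensity change per second fitted from 20 to 320 s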); conditions: Recombinant KvBeta, NADPH fluorescence decrease slope, 10 min; at 10 µM; stronger effect = lower value
[8] = target: Alpha-2C adrenergic receptor (Homo sapiens) (UniProt P18825); assay: modulators of alpha2C/GIRK thallium flux, primary screen, cell-based, HEK293 alpha2C/GIRK1/2 (AID 624;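 active means fluorescence slope after compound addition differing from the mean of all screened samples at 99.7% confidence, in either direction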;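 further: slope of fluorescence ratio to pre-addition baseline per second over 15 to 24 s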); conditions: thallium flux BTC fluorescence, at 10 µM, actives lie on both sides
Alpha-2C adrenergic receptor (Homo sapiens), sequence (P18825 whole entry, looked up): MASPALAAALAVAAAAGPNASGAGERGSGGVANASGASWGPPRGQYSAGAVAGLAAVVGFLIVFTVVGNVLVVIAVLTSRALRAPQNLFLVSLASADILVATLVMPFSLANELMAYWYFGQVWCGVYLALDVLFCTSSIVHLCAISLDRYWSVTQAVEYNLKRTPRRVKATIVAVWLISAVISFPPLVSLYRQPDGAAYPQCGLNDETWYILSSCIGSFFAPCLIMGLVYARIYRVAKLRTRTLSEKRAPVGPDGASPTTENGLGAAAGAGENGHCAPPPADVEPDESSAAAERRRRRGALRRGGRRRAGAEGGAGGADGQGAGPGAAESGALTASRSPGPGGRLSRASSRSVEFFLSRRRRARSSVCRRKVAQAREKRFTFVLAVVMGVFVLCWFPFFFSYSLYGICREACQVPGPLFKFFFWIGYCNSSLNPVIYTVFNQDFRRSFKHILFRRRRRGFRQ

[9] = inhibitors of larval lipid processing in zebrafish, primary screen, whole organism, PED6 fluorescence, gall bladder and intestine (AID 686;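 active means a full or partial loss of lipid-probe fluorescence in the fish gall bladder, intestine or both, judged by eye; inactive means no fluorescence loss, or compound toxic to the fish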;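 further: larvae 5 to 7 days old with five fish per well; signal comes from phospholipase A2 cleavage of quenched PED6 carried via bile; overnight exposure to compound and PED6 before scoring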); conditions: Zebrafish larvae PED6 lipid processing, fluorescence scoring
[10] = inhibitors of Chlamydomonas gravitaxis, primary screen, whole organism, Chlamydomonas reinhardtii, WT vs cilia-less mutant, absorbance, 96-well (AID 463189); conditions: OD600 absorbance, 2 days, at 10 µM, stronger effect = higher value;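 further: 0% = wild type cc124 cells in DMSO and 100% = ciliumless bld1 mutant cells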
[11] = inhibitors of Sendai virus-induced IRF3 signaling, primary screen, TLR/RLR signaling modifier project, cell-based, Sendai virus stimulus, luciferase, 10K MLSCN set (AID 602276;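 active means inhibition at or above 50% at 10 µM; inactive means inhibition below 50%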;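 further: firefly luciferase from ISG56 promoter only with Renilla not read in this screen; 0% = Sendai virus plus DMSO and 100% = medium plus DMSO without virus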); conditions: HEK293 RL24 IRF3 luciferase reporter, at 10 µM, stronger effect = higher value
[12] = inhibitors of poly I:C-induced TLR3 signaling, primary screen, cell-based, poly I:C stimulus, luciferase, 10K MLSCN set (AID 602277;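 active means inhibition of the reporter signal at or above 50%; inactive means inhibition below 50%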); conditions: HEK293-TLR3 RL24 IRF3 luciferase reporter, at 10 µM, stronger effect = higher value
[13] = target: Muscarinic acetylcholine receptor M4 (Homo sapiens) (UniProt P08173); assay: compounds altering M4/GIRK thallium flux, either direction, primary screen, M4 allosteric agonist project, cell-based, HEK293 M4/GIRK, BTC-AM (AID 625;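 active means fluorescence slope after compound addition differing from the mean of all tested samples at 99.7% confidence, mostly higher but some lower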;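 further: thallium influx through GIRK channels coupled to M4 in HEK293 cells with BTC-AM dye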); conditions: at 10 µM, actives lie on both sides
Muscarinic acetylcholine receptor M4 (Homo sapiens), sequence (P08173 whole entry, looked up): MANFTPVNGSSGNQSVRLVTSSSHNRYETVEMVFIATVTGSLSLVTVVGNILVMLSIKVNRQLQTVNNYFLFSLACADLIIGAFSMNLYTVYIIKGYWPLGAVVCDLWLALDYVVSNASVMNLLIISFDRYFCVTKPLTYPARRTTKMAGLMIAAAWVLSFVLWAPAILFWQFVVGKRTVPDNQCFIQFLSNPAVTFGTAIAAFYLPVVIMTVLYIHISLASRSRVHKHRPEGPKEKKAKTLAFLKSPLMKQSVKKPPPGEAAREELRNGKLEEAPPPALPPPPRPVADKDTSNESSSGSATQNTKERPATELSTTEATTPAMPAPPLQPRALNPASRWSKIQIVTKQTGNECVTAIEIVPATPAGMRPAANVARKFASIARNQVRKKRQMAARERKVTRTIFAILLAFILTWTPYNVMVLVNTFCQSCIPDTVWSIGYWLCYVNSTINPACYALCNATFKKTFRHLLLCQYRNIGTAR

[14] = measured here: cell density z-score
[15] = measured here: nuclear c-Myc green intensity z-score
[16] = measured here: nuclear pErk red intensity z-score, stronger effect = higher value

| SMILES | cell count [1] | inhibition [1] | inhibition of aggregation [2] | nuclei count [2] | inhibition [3] | nuclei count [3] | z-score [4, 14] | z-score [4, 15] | z-score [4, 16] | inhibition [5] | fluorescence slope [6] | NADPH fluorescence slope [7] | slope [8] | outcome [9] | inhibition [10] | inhibition [11] | inhibition [12] | fluorescence slope [13] |
| --- | --- | --- | --- | --- | --- | --- | --- | --- | --- | --- | --- | --- | --- | --- | --- | --- | --- | --- |
| O=c1[nH]c(=O)n(Cc2ccco2)c(O)c1C=NCCCn1ccnc1 | 506 | -1.7% (inactive) | 4.4% (inactive) | 89.9% | -104% (inactive) | 123% | 0.638 | -0.867 | 0.884 | -0.584% (inactive) | -0.334 (inactive) | -2.4e-05 (inactive) | 0.00606 (inactive) | inactive | 14.1% (inactive) | 8.16% (inactive) | 21.1% (inactive) | – |
| C[C@H]1CCCC(=O)CCCCCc2cc(O)cc(O)c2C(=O)O1 | 593 | -6.9% (inactive) | 2.6% (inactive) | 82.4% | -84.5% (inactive) | 116% | 1.09 | -0.366 | -0.0362 | 29.1% (inactive) | -0.439 (inactive) | 2.4e-05 (inactive) | 0.00367 (inactive) | inactive | -7.02% (inactive) | -0.827% (inactive) | 16.9% (inactive) | – |
| C#C[C@]1(O)CC[C@H]2[C@@H]3CCC4=CC(=O)CC[C@]4(C)[C@H]3CC[C@@]21C | 605 | 4.5% (inactive) | -1.7% (inactive) | 104% | -96.4% (inactive) | 120% | 0.928 | -0.272 | -0.147 | 19% (inactive) | -0.469 (inactive) | -5.4e-05 (inactive) | 0.00473 (inactive) | inactive | -7.99% (inactive) | 9.99% (inactive) | 37.9% (inactive) | – |
| Cc1ccc(C)c(C2(O)CC(C)N(C)CC2C)c1 (stereo not drawn) | 530 | 1.6% (inactive) | -5.5% (inactive) | 99.7% | -53.3% (inactive) | 111% | -0.226 | 0.594 | -0.947 | 5.35% (inactive) | -0.458 (inactive) | -4.2e-05 (inactive) | – | inactive | -6.61% (inactive) | -14.7% (inactive) | 94.6% (active) | 0.00518 (inactive) |
| CCCC(=O)OCC[N+](C)(C)C | 626 | -8.2% (inactive) | -16.7% (inactive) | 111% | -31.1% (inactive) | 135% | 0.404 | -0.787 | 0.37 | 13.3% (inactive) | -0.481 (inactive) | 5e-06 (inactive) | 0.00561 (inactive) | inactive | 18.3% (inactive) | 21.4% (inactive) | 35% (inactive) | – |
| O=c1[nH]c2ccccc2n1C1CCN(CCCC(c2ccc(F)cc2)c2ccc(F)cc2)CC1 | 544 | -2.2% (inactive) | – | – | -26.6% (inactive) | 108% | -0.698 | 0.151 | -0.248 | 5.42% (inactive) | -0.556 (inactive) | -6.4e-05 (inactive) | 0.00493 (inactive) | inactive | -5.72% (inactive) and -16.1% (inactive) | 18.5% (inactive) | 10.5% (inactive) | – |
| C[C@H]1CCC/C=C/C2C[C@H](O)CC2[C@H](O)/C=C/C(=O)O1 (stereo partly drawn) | 647 | 83.2% (active) | -436% (inactive) | 0.6% | 94.9% (active) | 120% | -0.283 | 0.495 | -0.185 | 23.4% (inactive) | -0.473 (inactive) | -3.1e-05 (inactive) | 0.00536 (inactive) | inactive; toxic | 155% (active) | -44.8% (inactive) | 83% (active) | – |
| CN1C(=O)CN=C(c2ccc(Cl)cc2)c2cc(Cl)ccc21 | 702 | -2.8% (inactive) | -25.6% (inactive) | 108% | -88.1% (inactive) | 128% | 0.107 | -0.617 | 0.523 | -6.41% (inactive) | -0.442 (inactive) | -4.1e-05 (inactive) | 0.00345 (inactive) | inactive; toxic | -0.225% (inactive) | 0.552% (inactive) | 32% (inactive) | – |
| CNCCc1c[nH]c2ccccc12 | 615 | -10.3% (inactive) | 3.8% (inactive) | 103% | -70.6% (inactive) | 127% | -0.539 | -0.571 | -0.457 | -6.41% (inactive) | -0.506 (inactive) | 2.2e-05 (inactive) | 0.00539 (inactive) | inactive | 1.04% (inactive) | 25.5% (inactive) | 49.1% (inactive) | – |
| CN1[C@@H]2CC[C@H]1CC(OC(=O)C1C=Nc3ccccc31)C2 (stereo partly drawn) | 619 | 0.8% (inactive) | -36% (inactive) | 99.6% | -33.8% (inactive) | 116% | -1.01 | -0.312 | 0.0205 | 8% (inactive) | -0.448 (inactive) | -6.1e-05 (inactive) | 0.00567 (inactive) | inactive | -4.66% (inactive) | -81.8% (inactive) | 52.8% (active) | – |
